Sa RN4220 lethal: S. aureus RN4220 growth inhibition; AID 1259311; inhibition, % (test concentration not listed); OD600, 16 h; actives 0.33% (n = 330,000); in the data active = inhibition above about 85%;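 also: plate controls were untreated cells for no effect and reference antibiotic for full effect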
CCHF vOTU inh-1: blocks the CCHF virus ovarian tumor domain protease. CCHFV vOTU protease, Pep-AMC fluorescence. inhibition, % at 11.5 µM. actives 0.55% (n = 370,000). AID 651958; also: 0% = vehicle wells with enzyme and 100% = no enzyme wells
DUSP3 inh: inhibitors of human VHR1 phosphatase (DUSP3). P51452. recombinant VHR phosphatase, pNPP absorbance. inhibition, % at 13.3 µM. actives 0.52% (n = 290,000). AID 1654; in the data active = inhibition above about 50%
Target sequence (P51452 whole entry, looked up): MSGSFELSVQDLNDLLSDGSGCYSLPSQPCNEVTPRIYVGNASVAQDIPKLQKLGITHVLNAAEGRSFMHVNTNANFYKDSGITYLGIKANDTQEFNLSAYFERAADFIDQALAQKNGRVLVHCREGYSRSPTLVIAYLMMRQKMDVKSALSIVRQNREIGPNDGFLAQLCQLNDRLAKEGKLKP
SSB-PriA inh: inhibitors of Klebsiella pneumoniae PriA binding to SSB C-terminal tail; AlphaScreen SSBct-PriA binding, biotinylated peptide; inhibition, % at 33 µM; actives 0.6% (n = 430,000); AID 1272365; in the data active = inhibition mostly above about 37%, no sharp cut-off; inactive = mostly below about 20%;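 also: plate controls were negative control peptide for no effect and reference peptide for full effect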
ugtP null kill: kills S. aureus RN4220 lacking UgtP; S. aureus RN4220 ugtP deletion, OD600 growth, 16 h; growth inhibition, % (test concentration not listed); actives 0.54% (n = 330,000); in the data active = growth inhibition above about 68%;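 also: plate controls were untreated wells for no effect and antibiotic for full effect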
CCHF vOTU inh-2: CCHFV vOTU protease inhibition, confirmation; actives 17% (n = 1,900); inhibition, % at 11.5 µM; Recombinant CCHFV vOTU, Pep-AMC fluorescence; shares compounds with CCHF vOTU inh-1
The depositor's hits bear a star; i = inactive; nt = no result shown. In the library only some 1.5% were active in any assay of this set; here they are far more common. Rule as the data show it, unless noted: active = inhibition above about 30%; inactive = the rest.

SMILES | Sa RN4220 lethal | CCHF vOTU inh-1 | DUSP3 inh | SSB-PriA inh | ugtP null kill | CCHF vOTU inh-2
CCOc1cccc(CNc2ccc(O)cc2)c1OCc1ccc(Cl)cc1 | -4 | 31* | 9 | 1 | 6 | -2
CCOC(=O)C1=C(COC(=O)c2ccc3ccccc3c2O)NC(=O)NC1C (stereo not given) | 3 | 36* | nt | 9 | -11 | -12
O=C1C[C@@H](O)[C@H](O)c2cccc(O)c21 | nt | 45* | nt | nt | nt | -2
Cc1cccc2cc(C#N)c(SCC(=O)NCc3cccs3)nc12 | 7 | -7 | 2 | 0 | 0 | nt
CC(C)c1ccc(NC(=O)C(=O)NCC[C@H](O)C2CC2)cc1 | nt | nt | nt | -19 | nt | nt
NS(=O)(=O)c1ccc(NC2=CC(=O)C(=O)c3ccccc32)cc1 | nt | 100* | 0 | 10 | nt | 102*
CCN(CC)CCn1c(O)c(N=O)c2ccccc21 | 6 | 2 | 29 | -6 | 6 | nt
COc1cccc(-c2cc(C(F)(F)F)nc(N3CCOCC3)n2)c1 | 5 | 4 | 16 | -47 | 55 | nt
O=C(Nc1nc(CN2CCc3ccccc3C2)cs1)c1ccc([N+](=O)[O-])o1 | nt | nt | nt | -3 | nt | nt
Cc1cc2cc(CN(Cc3ccco3)C(=S)NCC3CCCO3)c(=O)[nH]c2cc1C (stereo not given) | 0 | 31* | -2 | 10 | -9 | -14
CC(C)(C)C(=O)[C@@H]1[C@@H]2C(=O)N(c3ccc4c(c3)OCCO4)C(=O)[C@@H]2C2c3ccccc3C=CN21 (stereo not given in full) | -3 | 54* | 17 | 23 | 2 | -7
CCOc1ccc(NC(=O)CSC2=Nc3cc(C)c(C)cc3N=C(CC(=O)OC)C2)cc1 | nt | nt | nt | -7 | nt | nt
COc1ccc(C2(c3ccc(OC)cc3)NC(=O)N(CC(=O)N(C)C3CCC(C)CC3)C2=O)cc1 (stereo not given) | 2 | 30* | nt | -18 | 2 | 2
CN(C)CCCNc1oc(-c2ccccc2)nc1C#N | 6 | -33 | 25 | 2 | 7 | nt
c1cncc(CSc2ccc(-c3cccnc3)nn2)c1 | 7 | 4 | 15 | 0 | 4 | nt
NN1C(=O)c2cccc3cccc(c23)C1=O | nt | nt | nt | 1 | nt | nt
Cc1nn([C@H]2CCS(=O)(=O)C2)c2nc(-c3ccc(F)cc3)cc(C(=O)NCc3ccco3)c12 | nt | nt | nt | -3 | nt | nt
COc1ccc2nc(NC(=O)c3cc(Br)c(C)c(C)c3C)sc2c1 | nt | nt | nt | -1 | nt | nt
COc1cccc(-c2csc(-n3nc(C)cc3NC(=O)c3cccc(C)c3)n2)c1 | nt | nt | nt | -8 | nt | nt
Cn1nc(CNC(=O)c2c(F)cccc2F)cc1-c1ccncc1 | nt | nt | nt | -13 | nt | nt
Cc1ccc(N/N=C/c2cccnc2)cc1 | nt | 4 | -3 | nt | nt | nt
CC(Oc1ccccc1)C(=O)NCCCS(=O)(=O)N1CCN(c2ccccn2)CC1 (stereo not given) | nt | nt | nt | -8 | nt | nt
CN1C(=O)C(C)(C)COc2cc(NC(=O)c3ccc4ccccc4c3)ccc21 | nt | nt | nt | -8 | nt | nt
CCOC(=O)C1(CCCc2ccccc2)CCN(C(=O)Cc2nonc2C)CC1 | 11 | 31* | 18 | -10 | -4 | -2
Cn1cccc1CN(Cc1cccs1)S(=O)(=O)c1ccc(OC(F)(F)F)cc1 | nt | nt | nt | -2 | nt | nt
SMILES | Sa RN4220 lethal | CCHF vOTU inh-1 | DUSP3 inh | SSB-PriA inh | ugtP null kill | CCHF vOTU inh-2
CCOC(=O)N(C)c1c(CC)nc2c(OCCC3CCCCC3)cccn12 | nt | 30* | nt | nt | nt | 6
CCOc1ccc(Nc2ccc(N)c(S(=O)(=O)O)c2)cc1 | 14 | 30* | nt | 27 | -8 | 8
COc1cc(/C=C2\SC(=S)N(CC(=O)O)C2=O)ccc1OS(=O)(=O)c1ccc(C)cc1 | 5 | 54* | nt | 1 | 0 | 8
CN(C)c1ccc(N/C=C/C(=O)c2ccco2)cc1 | 7 | 68* | -6 | -3 | -10 | -2
CCOC(=O)c1sc(N=NC(C(=O)Nc2ccc([N+](=O)[O-])cc2)=C(C)O)c(C(=O)OCC)c1C | nt | nt | nt | 0 | nt | nt
CCOc1ccc(NC(=S)NC(=O)/C=C/c2ccc(Br)cc2)c([N+](=O)[O-])c1 | 6 | -3 | -9 | 3 | 2 | nt
Cc1ccccc1-c1cc2c(=O)n(Cc3ccc(N4CCCC4=O)cc3)ccn2n1 | nt | nt | nt | -11 | nt | nt
COc1ccc(-n2nnnc2SCC(=O)c2cccc(OC)c2)cc1 | 14 | 31* | 0 | 1 | -2 | -13
COC(=O)c1nnn(CC(=O)NC(=O)Nc2c(C)cccc2C)c1C(=O)OC | 6 | -8 | -6 | 4 | 10 | nt
O=C(O)c1cc(-c2ccc3c(c2)OCO3)nc2ccccc12 | 0 | 24 | 0 | -14 | -16 | nt
C#CCSc1nc2ccc([N+](=O)[O-])cc2s1 | nt | nt | nt | -7 | nt | nt
CC1=C(C(=O)N2CCOCC2)CC(CC(=O)NCCCN(C)C)C(=O)N1Cc1ccc(F)cc1 (stereo not given) | nt | 37* | nt | nt | nt | -11
CCCCC[C@H](C)N1C[C@@H](COCc2ccccc2)Oc2cc(N3CC[C@H](O)C3)ccc2S1(=O)=O | nt | 40* | nt | nt | nt | 3
COc1cc(/C=C/c2ccc3c(Br)cc(Br)c(O)c3n2)ccc1O | 99* | 35* | 27 | 8 | 100* | -17
COc1cc(-c2nc3ccc4ccccc4c3c3c2CCC3)cc(OC)c1O | -1 | -2 | -20 | 24 | 62 | nt
Nc1c2c(nc3ccc(Br)cc13)N(c1ccccc1)CC2 | 21 | 8 | 6 | -6 | 47 | nt
COc1cc(/C=C2\C(=O)N(c3ccccc3)N=C2C)ccc1Oc1ccc([N+](=O)[O-])cc1[N+](=O)[O-] | 8 | 48* | 8 | 7 | -3 | -1
Oc1ccc(C=Nc2cccc3ncccc23)c(O)c1 | -2 | 44* | -10 | 96* | -3 | -10
CCc1c(-c2cccc(F)c2)ncn1CCc1ccccc1OC | nt | 30* | nt | nt | nt | -4
O=C1Cc2ccccc2C(=O)N1 | nt | 116* | nt | nt | nt | 94*
N#C/C(=C\Nc1cccc(Cl)c1)c1nc(-c2ccc3c(c2)OCO3)cs1 | nt | nt | nt | -4 | nt | nt
CCOc1ccc2ncc(C#N)c(NCc3cccc(Cl)c3)c2c1 | nt | nt | nt | -12 | nt | nt
CC(=O)C(C(C)=O)C1(O)C(=O)c2ccccc2C1=O | 1 | 101* | -7 | -4 | 5 | -12
CC(C)(C)c1ccc(C(=O)NNC(=O)c2ccc(Cl)cc2)cc1 | 3 | 5 | -5 | 6 | -1 | nt
N#Cc1c(-c2ccccc2)nc(SCc2cccc(Cl)c2)[nH]c1=O | 33 | 32* | -12 | 17 | 27 | 8
COc1ccc(NS(=O)(=O)c2cccc(C(=O)N3CCN(C/C=C/c4ccccc4)CC3)c2)cc1 | nt | 30* | nt | nt | nt | -11
COC(CNC(=O)C(=O)Nc1ccc(C(F)(F)F)cc1)c1ccccc1Cl (stereo not given) | nt | nt | nt | -21 | nt | nt
C=CCC(O)c1c(-c2ccccc2)nn(C)c1Cl (stereo not given) | -1 | 1 | 12 | -17 | -3 | nt
COc1cc(/C=N/Nc2nncn2N)ccc1OCc1c(C)no[n+]1[O-] | nt | 97* | 6 | i | nt | -8
